# Reference: PubChem BioAssay (NCATS)
# Inconclusive results are not listed. Entries that show only a call come without a potency. Activity calls are given as the source filed them. Calls follow the shape of the dose curve; as a rule, active = well fitted curve in the direction sought with a large enough effect; inconclusive = small, poorly fitted or top-dose-only effect, or another doubt; inactive = no such curve, though single readings can be large; an effect the other way counts as inactive or inconclusive.
# Legend:
# [1] = test system: Zika virus NS2B-NS3 protease (unlinked complex); assay: Primary screen GU Rhodamine qHTS for Zika virus inhibitors: Unlinked NS2B-NS3 protease assay (AID 1347159); also: nearly all actives have a fitted effect of over 60% in size
# Method in brief: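 Unlinked NS2B/NS3, 25 nM; Rhod110 peptide, 1.5 microM; compounds, up to 114 microM. Reaction run 15 min at RT in 10 mM Tris-HCl pH 8.0, 0.01% Tween 20; kinetic fluorescence change fitted with a 4-parameter Hill model.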
# [2] = test system: Zika virus NS2B-NS3 protease (linked construct); assay: Primary screen NINDS Rhodamine qHTS for Zika virus inhibitors (AID 1347160); also: nearly all actives have a fitted effect of over 55% in size
# Method in brief: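 Single-chain NS2B-NS3 protease, 25 nM, pH 8.0; compounds preincubated 15 min. Activity: Rhodamine110 release from 1.5 microM substrate over 15 min, room temperature, data fitted to 4-parameter Hill.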
# [3] = Vero cells viability qHTS for Zika virus inhibitors (AID 1347167)
# Method in brief: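 Luminescent ATP readout (CellTiter Glo) after 30 min at 37 degrees C gives viability; cells in DMEM + 4% FBS were treated 24 to 48 hours with compound, following overnight attachment.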
smiles,measurement,setting,value
NC(=O)c1cnc(NCCc2ccc(O)c(Cl)c2)nc1NCc1ccccc1,Potency,[1],inactive
same,Potency,[2],inactive
NC(=O)c1cccc2cn(-c3ccc(C4CCCNC4)cc3)nc12 (stereo not given),Potency,[1],inactive
same,Potency,[2],inactive
Cc1nc([C@](C)(O)CO)sc1-c1cnc(N)c(O[C@H](C)c2cc(F)ccc2-n2nccn2)c1,Potency,[1],inactive
same,Potency,[2],inactive
CC1CC(C(O)C(C)(C)O)OC2CC3(C)C4(C)CCC5C(C)(C)C(=O)CCC5(C)C4CCC3(O)C12O (stereo not given),Potency,[1],inactive
same,Potency,[2],inactive
O=C(CO)[C@@H](O)[C@H](O[C@@H]1O[C@H](CO)[C@H](O)[C@H](O)[C@H]1O)[C@H](O)CO,Potency,[1],inactive
same,Potency,[2],inactive
O=C(Nc1nc2ccccc2n1CCc1ccccc1)c1ccccc1,Potency,[1],inactive
same,Potency,[2],inactive
C=C1CN(Cc2ccc(C(=O)Nc3ccccc3N)cc2)C(=O)c2ccccc21,Potency,[1],inactive
same,Potency,[2],inactive
C[C@@H]1O[C@@H](O[C@@H]2[C@@H](O)[C@H](O[C@H]3[C@H](O[C@H]4CC[C@@]5(C)C(CC[C@]6(C)C5CC=C5[C@@H]7CC(C)(C)CC[C@]7(C(=O)O[C@@H]7O[C@H](CO)[C@@H](O)[C@H](O)[C@H]7O[C@@H]7O[C@@H](C)[C@H](O[C@@H]8O[C@@H](C)[C@H](O)[C@@H](O)[C@H]8O)[C@@H](O)[C@H]7O)CC[C@]56C)[C@@]4(C)CO)O[C@H](C(=O)O)[C@@H](O)[C@@H]3O)O[C@H](CO)[C@H]2O)[C@H](O)[C@H](O)[C@H]1O (stereo not given in full),"activity change, negative = inhibition",[1],22.9% [at 19.1 µM] (inactive)
same,"activity change, negative = inhibition",[2],3.12% [at 10.7 µM] (inactive)
COc1ccc(CCO[C@@H]2O[C@H](CO[C@@H]3OC[C@H](O)[C@H](O)[C@H]3O)[C@@H](O)[C@H](O)[C@H]2O)cc1,Potency,[1],inactive
same,Potency,[2],inactive
O=C(O)c1ccc(OC2OC(CO)C(O)C(O)C2O)cc1 (stereo not given),Potency,[1],inactive
same,Potency,[2],inactive
C[C@@H]1O[C@@H](O[C@H]2[C@H](O)[C@@H](O[C@@H]3O[C@H](CO)[C@@H](O)[C@H](O[C@@H]4O[C@H](CO)[C@@H](O)[C@H](O)[C@H]4O)[C@H]3O)[C@H](O[C@H]3CC[C@@]4(C)C(=CC[C@@H]5C4CC[C@@]4(C)C5C[C@@H]5OC6(CC[C@@](C)(CO[C@@H]7O[C@H](CO)[C@@H](O)[C@H](O)[C@H]7O)O6)[C@@H](C)[C@@H]54)C3)O[C@@H]2CO)[C@H](O)[C@H](O)[C@H]1O (stereo not given in full),"activity change, negative = inhibition",[1],33% [at 19.1 µM] (inactive)
same,outcome,[2],inactive [at 10.7 µM]
CC(=O)N[C@@H](CCCCN)C(=O)N(C)[C@@H](CC(C)C)C(=O)N[C@H](C(=O)N(C)[C@@H](Cc1ccccc1)C(=O)N[C@H](Cc1ccccc1)C(N)=O)C(C)C,"activity change, negative = inhibition",[1],0% [at 11.5 µM] (inactive)
same,"activity change, negative = inhibition",[2],25% [at 4.91 µM] (inactive)
Cn1cc(-c2ccc3nnc(Sc4ccc5nn(C)cc5c4)n3n2)cn1,Potency,[1],inactive
same,Potency,[2],inactive
CC1OC(OC2C(C)OC(OC3C(O)C(CO)OC(O[C@H]4CC[C@@]5(C)C(CC[C@]6(C)C5CC=C5C7[C@@H](C)[C@H](C)CC[C@]7(C(=O)O)CC[C@]56C(=O)O)C4(C)C)C3O)C(O)C2O)C(O)C(O)C1O (stereo not given in full),Potency,[1],inactive
same,Potency,[2],inactive
NC1CCCCN(c2c(F)cc3c(=O)c(C(=O)O)cn(C4CC4)c3c2Cl)C1 (stereo not given),Potency,[1],inactive
same,Potency,[2],inactive
Cc1ccc(-c2c(C(=O)CF)n(CCCO)c3ncnc(N)c23)cc1,Potency,[1],inactive
same,Potency,[2],inactive
C/C=C/C=C/C(=O)N1CC[C@]23c4ccccc4N[C@H]4N(C)c5cccc6c5[C@@]42CCN([C@H]6C2OC2(C)C)[C@H]13 (stereo not given in full),Potency,[1],inactive
same,Potency,[2],inactive
FC(F)(F)c1ccc(Nc2nc(-c3c(C(F)(F)F)nc4ccccn34)cs2)cc1,Potency,[1],inactive
same,Potency,[2],inactive
O=C(CCc1ccccc1)N1CCC(O)(Cn2cnc3cc(Cl)ccc3c2=O)CC1,Potency,[1],inactive
same,Potency,[2],inactive
C[C@@H]1O[C@@H](O[C@H]2[C@H](O[C@H]3[C@H](O[C@H]4CC[C@@]5(C)C(CC[C@]6(C)C5CC=C5[C@@H]7CC(C)(C)CC[C@]7(C(=O)O[C@@H]7O[C@H](CO)[C@@H](O[C@@H]8O[C@@H](C)[C@H](O)[C@@H](O)[C@H]8O)[C@H](O)[C@H]7O)CC[C@]56C)C4(C)C)OC[C@H](O)[C@@H]3O)O[C@H](CO)[C@@H](O)[C@@H]2O)[C@H](O)[C@H](O)[C@H]1O (stereo not given in full),"activity change, negative = inhibition",[1],6.71% [at 19.1 µM] (inactive)
same,"activity change, negative = inhibition",[2],35.2% [at 10.7 µM] (inactive)
Cc1cccc(C)c1-n1c(=O)c2cnc(Nc3ccc(N4CCN(C)CC4)cc3)nc2n2c3ccccc3nc12,Potency,[1],inactive
same,Potency,[2],inactive
CC1(C)CC2C(O)c3cocc3CC(C)(O)C2C1 (stereo not given),Potency,[1],inactive
same,Potency,[2],inactive
C=C[C@H]1[C@H](O[C@@H]2O[C@H](CO)[C@@H](O)[C@H](O)[C@H]2O)OC=C(C(=O)OC)[C@H]1CCOC(=O)c1cc(O)c(O)c(O)c1,outcome,[3],inactive
